Assay results as given in the supplement of paper PMC12645437, “Orthogonal IMiD-Degron Pairs Induce Selective Protein Degradation in Cells” (ACS Chemical Biology, 2025).
The full ranking holds about 8,300 sequences; the median of “log2 fold change of degron read counts, EGFP-low vs EGFP+ sorted cells (limma voom), compound-induced degradation” is about -1.1, and the highest 2% start at about 3.2. The sample holds the highest values, similar sequences and a random draw of the others, so the mix is not that of the screen.

T1: CRBN, Q96SW2
T1 chain: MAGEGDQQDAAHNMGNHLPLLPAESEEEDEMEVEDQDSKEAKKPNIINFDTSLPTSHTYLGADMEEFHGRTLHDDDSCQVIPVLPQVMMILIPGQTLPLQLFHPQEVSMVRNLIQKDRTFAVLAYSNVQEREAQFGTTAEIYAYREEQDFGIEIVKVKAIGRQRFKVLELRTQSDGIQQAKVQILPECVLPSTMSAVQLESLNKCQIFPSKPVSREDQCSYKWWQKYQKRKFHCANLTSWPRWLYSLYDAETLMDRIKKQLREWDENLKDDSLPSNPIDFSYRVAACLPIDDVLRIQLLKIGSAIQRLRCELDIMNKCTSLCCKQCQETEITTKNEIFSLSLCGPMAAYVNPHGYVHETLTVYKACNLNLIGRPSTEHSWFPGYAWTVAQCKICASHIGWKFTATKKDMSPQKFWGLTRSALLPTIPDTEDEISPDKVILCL

B1: 46F_47E_49E_50Q_52G_53A_54D_55F_67L_, Q9UKT9 (peptide)
chain: FECEQCGADFTQKGNLLRHIKL
B2: 46F_47W_49P_50V_52G_53A_54L_55F_67L_, Q9UKT9 (peptide)
chain: FWCPVCGALFTQKGNLLRHIKL
B3: 46F_47Y_49E_50I_52G_53R_54E_55F_67L_, Q9UKT9 (peptide)
chain: FYCEICGREFTQKGNLLRHIKL
B4: 46F_47G_49P_50I_52G_53H_54W_55F_67L_, Q9UKT9 (peptide)
chain: FGCPICGHWFTQKGNLLRHIKL
B5: 46F_47Q_49E_50V_52G_53A_54N_55F_67L_, Q9UKT9 (peptide)
chain: FQCEVCGANFTQKGNLLRHIKL
B6: 46F_47M_49E_50V_52G_53A_54N_55F_67L_, Q9UKT9 (peptide)
chain: FMCEVCGANFTQKGNLLRHIKL
B7: 46F_47Y_49E_50V_52G_53A_54N_55F_67L_, Q9UKT9 (peptide)
chain: FYCEVCGANFTQKGNLLRHIKL
B8: 46F_47F_49E_50V_52G_53A_54N_55F_67L_, Q9UKT9 (peptide)
chain: FFCEVCGANFTQKGNLLRHIKL
B9: 46F_47W_49E_50V_52G_53A_54N_55F_67L_, Q9UKT9 (peptide)
chain: FWCEVCGANFTQKGNLLRHIKL
B10: 46F_47V_49E_50V_52G_53A_54N_55F_67L_, Q9UKT9 (peptide)
chain: FVCEVCGANFTQKGNLLRHIKL
B11: 46F_47H_49E_50V_52G_53A_54N_55F_67L_, Q9UKT9 (peptide)
chain: FHCEVCGANFTQKGNLLRHIKL
B12: 46F_47T_49E_50V_52G_53A_54N_55F_67L_, Q9UKT9 (peptide)
chain: FTCEVCGANFTQKGNLLRHIKL
B13: 46F_47E_49E_50V_52G_53A_54N_55F_67L_, Q9UKT9 (peptide)
chain: FECEVCGANFTQKGNLLRHIKL
B14: 46F_47I_49E_50V_52G_53A_54N_55F_67L_, Q9UKT9 (peptide)
chain: FICEVCGANFTQKGNLLRHIKL
B15: 46F_47L_49E_50V_52G_53A_54N_55F_67L_, Q9UKT9 (peptide)
chain: FLCEVCGANFTQKGNLLRHIKL
B16: 46F_47N_49E_50V_52G_53A_54N_55F_67L_, Q9UKT9 (peptide)
chain: FNCEVCGANFTQKGNLLRHIKL
B17: 46F_47H_49N_50I_52G_53A_54H_55F_67L_, Q9UKT9 (peptide)
chain: FHCNICGAHFTQKGNLLRHIKL
B18: 46F_47G_49P_50I_52G_53H_54Q_55F_67L_, Q9UKT9 (peptide)
chain: FGCPICGHQFTQKGNLLRHIKL
B19: 46F_47V_49E_50V_52G_53A_54W_55F_67L_, Q9UKT9 (peptide)
chain: FVCEVCGAWFTQKGNLLRHIKL
B20: 46F_47L_49D_50Q_52G_53A_54M_55F_67L_, Q9UKT9 (peptide)
chain: FLCDQCGAMFTQKGNLLRHIKL
B21: 46F_47I_49N_50Q_52G_53R_54A_55F_67L_, Q9UKT9 (peptide)
chain: FICNQCGRAFTQKGNLLRHIKL
B22: 46F_47G_49N_50Q_52G_53A_54H_55F_67L_, Q9UKT9 (peptide)
chain: FGCNQCGAHFTQKGNLLRHIKL
B23: 46F_47R_49E_50I_52G_53H_54Q_55F_67L_, Q9UKT9 (peptide)
chain: FRCEICGHQFTQKGNLLRHIKL
B24: 46F_47Q_49D_50V_52G_53A_54C_55F_67L_, Q9UKT9 (peptide)
chain: FQCDVCGACFTQKGNLLRHIKL
B25: 46F_47L_49S_50V_52G_53H_54L_55F_67L_, Q9UKT9 (peptide)
chain: FLCSVCGHLFTQKGNLLRHIKL
B26: 46L_47T_49P_50I_52G_53F_54Q_55C_67L_, Q9UKT9 (peptide)
chain: LTCPICGFQCTQKGNLLRHIKL
B27: 46L_47M_49P_50I_52G_53F_54Q_55C_67L_, Q9UKT9 (peptide)
chain: LMCPICGFQCTQKGNLLRHIKL
B28: 46L_47Q_49P_50I_52G_53F_54Q_55C_67L_, Q9UKT9 (peptide)
chain: LQCPICGFQCTQKGNLLRHIKL
B29: 46L_47N_49P_50I_52G_53F_54Q_55C_67L_, Q9UKT9 (peptide)
chain: LNCPICGFQCTQKGNLLRHIKL
B30: 46L_47W_49P_50I_52G_53F_54Q_55C_67L_, Q9UKT9 (peptide)
chain: LWCPICGFQCTQKGNLLRHIKL
B31: 46L_47I_49P_50I_52G_53F_54Q_55C_67L_, Q9UKT9 (peptide)
chain: LICPICGFQCTQKGNLLRHIKL
B32: 46L_47F_49P_50I_52G_53F_54Q_55C_67L_, Q9UKT9 (peptide)
chain: LFCPICGFQCTQKGNLLRHIKL
B33: 46L_47K_49P_50I_52G_53F_54Q_55C_67L_, Q9UKT9 (peptide)
chain: LKCPICGFQCTQKGNLLRHIKL
B34: 46L_47Y_49P_50I_52G_53F_54Q_55C_67L_, Q9UKT9 (peptide)
chain: LYCPICGFQCTQKGNLLRHIKL
B35: 46L_47C_49P_50I_52G_53F_54Q_55C_67L_, Q9UKT9 (peptide)
chain: LCCPICGFQCTQKGNLLRHIKL
B36: 46L_47R_49P_50I_52G_53F_54Q_55C_67L_, Q9UKT9 (peptide)
chain: LRCPICGFQCTQKGNLLRHIKL
B37: 46L_47D_49P_50I_52G_53F_54Q_55C_67L_, Q9UKT9 (peptide)
chain: LDCPICGFQCTQKGNLLRHIKL

Biological target: T1, CRBN, Q96SW2
Experiment: log2 fold change of degron read counts, EGFP-low vs EGFP+ sorted cells (limma voom), compound-induced degradation; higher = more compound-induced degradation of the degron-EGFP fusion; degrons are variants of IKZF1/3 zinc finger 2; compound dose not given here
Details: Jurkat, 18 h
[1] = compound: compound 19 (5-tert-butyl-thalidomide)
[2] = compound: compound 22 (5-morpholino-thalidomide)
[3] = compound: compound 33 (diphenyl IMiD analogue)
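Note: pooled lentiviral library of zinc finger degron-EGFP fusions in mCherry-positive Jurkat cells, FACS-sorted after compound exposure, with degron abundance counted by next-generation sequencing.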

Sequence	log2 fold change of degron read counts [1]	log2 fold change of degron read counts [2]	log2 fold change of degron read counts [3]	log2 fold change of degron read counts (compound: thalidomide)
B1	-3.85	-4.35	-2.06	-2.36
B2	1.3	2.3	1.77	0.113
B3	-0.515	-1.07	-0.325	-1.93
B4	-1.35	-2.19	-1.6	-1.77
B5	0.104	1.29	1.34	3.56
B6	-0.728	0.197	2.72	1.11
B7	3.26	3.88	2.56	1.5
B8	2.83	3.44	1.84	1.47
B9	3.33	3.86	2.16	1.61
B10	-0.0108	2.6	2.09	2.74
B11	0.846	0.806	-0.028	-0.545
B12	-0.297	1.72	1.21	2.03
B13	-0.492	-1.03	2.04	2.31
B14	-0.804	2.54	2.03	2.44
B15	-0.0798	-0.418	0.939	1.25
B16	2.09	0.096	-0.251	-0.321
B17	0.23	-0.286	-0.308	-1.49
B18	-1.23	-2.85	-2.17	-2.38
B19	-1.7	-0.89	0.622	0.0931

Sequence	log2 fold change of degron read counts [1]	log2 fold change of degron read counts [2]	log2 fold change of degron read counts [3]	log2 fold change of degron read counts (compound: thalidomide)
B20	-3.11	-2.68	-1.79	-2.7
B21	-2.99	-3.18	-3.02	-2.57
B22	-2.35	-2.82	-1.79	-2.17
B23	-3.28	-3.74	-2.48	-2.14
B24	-1.14	1.47	0.493	3.01
B25	-2.16	-2.42	-2.1	-2
B26	0.773	2.5	2.25	2.88
B27	0.282	1.65	2.68	2.37
B28	1.01	1.71	1.77	3.45
B29	1.88	1.12	0.537	1.19
B30	3.21	3.52	2.81	1.97
B31	0.317	2.57	2.11	2.94
B32	3.36	3.29	2.33	2.04
B33	-0.0362	-1.47	-1.46	0.648
B34	3.45	3.56	2.59	1.87
B35	2.04	2.42	2.76	2.48
B36	0.722	0.186	1.12	1.62
B37	0.742	0.239	0.58	1.8
